Source: PubChem BioAssay AID602405 (Broad Institute, 2012)
Among all 360,000 compounds or so, about 350 (0.097%) were called active. What follows is part of a selection rich in actives, with near analogues and random picks from the rest. A number with no mark means an inactive call. Rule as the data show it: active = inhibition above about 16% (passing the limit was not always enough); inconclusive = no clear call, values can overlap the other calls; inactive = below that.

The molecules below were run on UDP-N-acetylbacillosamine N-acetyltransferase PglD (Campylobacter jejuni) (assay: blockers of PglD enzyme activity – biochemical, DTNB colorimetric, single point, primary screen (AID 602405)). Conditions: purified PglD enzyme, DTNB colorimetric CoA detection; at 12.5 µM; stronger effect = higher value.

SMILES | inhibition
COc1ccc(S(=O)(=O)N[C@@H]2CC[C@H](CC(=O)N3CCc4ccccc4C3)O[C@H]2CO)cc1 | -0.563%
C[C@H]1CCCCO[C@@H](CN(C)C(=O)Nc2cccc3ccccc23)[C@@H](C)CN([C@@H](C)CO)C(=O)c2cc(NS(=O)(=O)c3ccc(Cl)cc3)ccc2O1 | 19.9%
C[C@@H]1CCCCO[C@H](CN(C)C(=O)C2CCCCC2)[C@@H](C)CN([C@@H](C)CO)C(=O)c2cc(NC(=O)Nc3ccccc3)ccc2O1 | -3.55%
COc1ccc(CN(C)C[C@@H]2OCCCC[C@H](C)Oc3ccc(NS(C)(=O)=O)cc3C(=O)N([C@@H](C)CO)C[C@H]2C)cc1 | -1.59%
C[C@H]1CN([C@@H](C)CO)S(=O)(=O)c2ccc(C#Cc3ccccc3F)cc2O[C@@H]1CN(C)C(=O)c1ccc2c(c1)OCO2 | 1.7%
COc1ccc(S(=O)(=O)NC(C)C(=O)N2CCCCCC2)cc1 (stereo not given) | 2.86%
COc1cccc(CNC(=O)C[C@H]2CC[C@@H](NC(C)=O)[C@@H](CO)O2)c1 | -2.55%
COc1ccc(CNC(=O)CN2C(=O)c3ccccc3S2(=O)=O)cc1 | -2.12%
CCCNC(=O)N1C[C@@H](O)COC[C@@H]2O[C@@H](CC(=O)O)CC[C@H]21 | -1.59%
CC(C)CN(C[C@@H]1N[C@@H](CO)[C@H]1c1ccccc1)C(=O)CN(C)C | 5.57%
O=C(c1ccccc1)N1C[C@H]2[C@@H](c3ccccc31)[C@H](CO)N2Cc1ccccc1F | -1.39%
CCOC(=O)CSC1=C(C#N)C(c2sccc2C)CC(=O)N1 (stereo not given) | -0.988%
COc1ccc(CNC(=O)C[C@H]2CC[C@@H]3[C@H](COc4ccc(NC(=O)C5CC5)cc4C(=O)N3C)O2)cc1 | -0.548%
CC=Cc1ccc2n(c1=O)C[C@@H]1[C@@H](CO)[C@H](C(=O)N3CCCCC3)[C@H]2N1C(=O)C1CCC1 (mixture of isomers) | 2.61%
CC(C)CC#Cc1cnc2c(c1)C(=O)N([C@H](C)CO)C[C@H](C)[C@@H](CN(C)C(=O)Cc1cccnc1)O2 | -1.63%
CN(C)CC#Cc1ccc([C@H]2[C@H](CO)N3CCCCN(CC4CC4)C[C@@H]23)cc1 | 0.034%
O=C(Nc1ccc(Sc2ccc(Br)cc2)cc1)c1ccco1 | 20.2% (active)
C[C@H]1CN([C@@H](C)CO)C(=O)c2cccc(NC(=O)Nc3cccc4ccccc34)c2O[C@@H]1CN(C)C(=O)NC1CCCCC1 | 0.764%
C[C@@H]1CCCCO[C@H](CN(C)Cc2ccc(C(F)(F)F)cc2)[C@@H](C)CN([C@@H](C)CO)C(=O)c2cc(NC(=O)c3ccncc3)ccc2O1 | 3.05%
O=C(CC1CC1)Nc1ccc2c(c1)[C@@H]1C[C@@H](CC(=O)NC3CCCCC3)O[C@@H](CO)[C@@H]1O2 | 0.63%
CC(C)NC(=O)Nc1ccc2c(c1)C(=O)N([C@H](C)CO)C[C@@H](C)[C@@H](CN(C)S(=O)(=O)c1cccs1)OCCCC[C@@H](C)O2 | -0.385%
CC=Cc1ccc2n(c1=O)C[C@@H]1[C@@H](CO)[C@H](C(=O)NCc3cccc(OC)c3)N[C@H]21 (mixture of isomers) | 0.651%

SMILES | inhibition
COc1ccc(S(=O)(=O)Nc2cccc3c2O[C@@H](CN(C)C(=O)NC(C)C)[C@H](C)CN([C@@H](C)CO)C3=O)cc1 | 3.51%
C[C@@H]1CN([C@@H](C)CO)C(=O)c2cc(C3=CCCCC3)cnc2O[C@H]1CN(C)CC1CCOCC1 | 4.78%
CCCCC(=O)Nc1ccc(C(=O)NCCCn2ccnc2)cc1 | 20.6% (active)
O=C(C[C@@H]1CC[C@@H](NC(=O)C2CC2)[C@H](CO)O1)NCc1ccncc1 | -0.635%
O=C1c2ccccc2S(=O)(=O)N1Cc1c(F)cccc1Cl | -4.6%
CN(C)Cc1cn(CC[C@H]2CC[C@H](NC(=O)Nc3ccccc3F)[C@@H](CO)O2)nn1 | -0.499%
C[C@@H]1CCCCO[C@@H](CN(C)S(=O)(=O)c2ccccc2)[C@H](C)CN([C@H](C)CO)C(=O)c2cc(NC(=O)CCC(F)(F)F)ccc2O1 | 0.918%
C[C@H](CO)N1C[C@H](C)[C@H](CN(C)S(=O)(=O)c2ccccc2)Oc2cc(Br)ccc2S1(=O)=O | -0.169%
C[C@@H]1CN([C@@H](C)CO)C(=O)c2cc(NC(=O)Cc3ccccc3)ccc2O[C@@H](C)CCCCO[C@H]1CN(C)C(=O)Nc1cccc2ccccc12 | -0.256%
Cc1noc(C)c1NC(=O)N(C)C[C@H]1Oc2c(NS(=O)(=O)c3cccs3)cccc2C(=O)N([C@@H](C)CO)C[C@@H]1C | 0.536%
CO[C@H]1CN(C)C(=O)c2ccc(NC(=O)c3cnccn3)cc2OC[C@@H](C)N(C(C)=O)C[C@H]1C | -1.18%
Cc1ccccc1-c1ccc2c(c1)O[C@H](CN(C)C)[C@H](C)CN([C@@H](C)CO)S2(=O)=O | 4.9%
CCCNC(=O)N(C)C[C@@H]1Oc2cc(-c3ccccc3)ccc2S(=O)(=O)N([C@H](C)CO)C[C@H]1C | 3.76%
O=C(C[C@H]1C=C[C@H](NC(=O)Nc2cc(F)ccc2F)[C@H](CO)O1)Nc1ccccc1 | -2.58%
COc1cccc(S(=O)(=O)N[C@H]2C=C[C@H](CC(=O)NC3Cc4ccccc4C3)O[C@@H]2CO)c1 | -1.14%
O=S1(=O)CC(NCc2ccccc2)C(Nc2ccc(Cl)cc2)C1 (stereo not given) | 35.4% (active)
CN(C)C(=O)c1cccc(-c2ccc3c(c2)[C@@H]2[C@@H](CCN2Cc2nccs2)[C@@H](CO)N3)c1 | 0.288%
CCCNC(=O)N1[C@H](C#N)[C@@H](c2ccc(C3=CCCC3)cc2)[C@H]1CO | 10.3%
C[C@H](CO)N1C[C@H](C)[C@H](CN(C)Cc2ccc(C(=O)Nc3ccccc3N)cc2)Oc2c(NC(=O)Nc3ccccc3)cccc2C1=O | 1.92%
COCC(=O)Nc1ccc2c(c1)C(=O)N(C)[C@H]1CC[C@@H](CC(=O)Nc3cn(C)nc3C)O[C@@H]1CO2 | 2.19%
C=CCOC(=O)C1=C(C)NC(SCC(=O)OCC)=C(C#N)C1c1ccc(C)cc1 (stereo not given) | 25.9% (active)
C[C@@H](NC(=O)[C@H]1[C@H](CO)[C@H]2Cn3c(cccc3=O)[C@H]2N1C(=O)C1CC1)c1ccccc1 | -3.9%

SMILES | inhibition
OC[C@H]1[C@@H](c2ccc(/C=C/c3ccccc3)cc2)[C@H]2CN(Cc3cccnc3)CCCCN21 | -0.638%
CN1C(=O)c2cc(NC(=O)C3CCCCC3)ccc2OC[C@H]2O[C@@H](CC(=O)NC3CCCC3)CC[C@@H]21 | -4.23%
COc1ccc(NC(=O)CN(C)C(=O)c2ccc(COc3ccccc3)o2)cc1 | -2.65%
CCNC(=O)Nc1ccc2c(c1)C(=O)N(C)[C@@H]1CC[C@H](CC(=O)NC3CCCCC3)O[C@H]1CO2 | 1.07%
Cc1noc(C)c1S(=O)(=O)N(C)C[C@H]1Oc2ccc(NC(=O)Cc3ccccc3)cc2CC(=O)N([C@@H](C)CO)C[C@H]1C | 2.8%
CO[C@@H]1CN(C)C(=O)c2cc(NC(=O)NC3CCCCC3)ccc2OC[C@H](C)N(CC2CCOCC2)C[C@H]1C | -1.39%
C[C@@H]1CN([C@@H](C)CO)C(=O)Cc2cc(NS(=O)(=O)c3ccc(Cl)cc3)ccc2O[C@H]1CN(C)Cc1ccc(C(F)(F)F)cc1 | 3.04%
Cc1ccc(CN(CC(=O)NCC2CCCO2)S(=O)(=O)c2ccc(C)cc2)cc1 (stereo not given) | -1.95%
CCOc1ccc(OCc2ccc(C(=O)Nc3cccc(C)n3)o2)cc1 | 1.24%
CCCOc1ccc(F)cc1-c1cc(C(=O)NCc2ccc(F)cc2)[nH]n1 | 4.69%
Cc1noc(C)c1S(=O)(=O)Nc1ccc2c(c1)CC(=O)N([C@@H](C)CO)C[C@@H](C)[C@H](CN(C)C)O2 | -1.66%
Cc1noc(C)c1NC(=O)N(C)C[C@@H]1Oc2ccc(NC(=O)Nc3ccc4c(c3)OCO4)cc2C(=O)N([C@H](C)CO)C[C@H]1C | -1.03%
COc1cccc(C(=O)Nc2ccc3c(c2)C(=O)N(C)[C@H]2CC[C@H](CC(=O)N[C@@H](C)c4ccccc4)O[C@H]2CO3)c1 | 0.936%
C[C@@H]1CN([C@@H](C)CO)C(=O)c2cc(N(C)C)ccc2O[C@@H](C)CCCCO[C@H]1CN(C)C(=O)CCCN(C)C | 2.35%
C[C@@H]1CN([C@@H](C)CO)C(=O)c2cc(NS(C)(=O)=O)ccc2O[C@@H](C)CCCCO[C@@H]1CN(C)C(=O)c1ccccc1 | 2.15%
CC(=O)Nc1ccc(OC(=O)COc2ccc(Br)cc2)cc1 | 83.3% (active)
C[C@H]1CN([C@@H](C)CO)C(=O)c2cc(N(C)C)ccc2O[C@@H]1CN(C)S(=O)(=O)c1ccc(Cl)cc1 | 14.8%
COc1ccccc1S(=O)(=O)N1CC[C@@H]2[C@H](CO)Nc3ccc(-c4ccccc4F)cc3[C@@H]21 | 2.37%
Cc1noc(C)c1NC(=O)Nc1ccc2c(c1)CC(=O)N([C@H](C)CO)C[C@H](C)[C@H](CN(C)C(=O)NC(C)C)O2 | 2.55%
COCCNC(=O)C[C@H]1CC[C@@H]2[C@H](COc3ccc(NC(=O)Nc4cccc(F)c4)cc3C(=O)N2C)O1 | 0.139%
O=C(C[C@H]1CC[C@H](NC(=O)Nc2ccc(C(F)(F)F)cc2)[C@H](CO)O1)NCCN1CCCC1 | -2.91%
